Compounds with a hit are over-represented: about 4.2% of the library has one in this group of screens.
FXN GAA850 act: FXN promoter activators, primary screen, cell-based, luciferase luminescence, HEK293 lucGAA850; 360,000 compounds, 0.56% hits; HEK293 lucGAA850 FXN promoter luciferase reporter, 24 h; percent of 10 µM SAHA response; AID 540364, 2011; activation, % at 6 µM;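 active = activation above the average of all compounds screened plus 3 SD, cutoff fixed separately per campaign, cut at about 7.5% in these data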;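 also: 0% = DMSO wells and 100% = 10 µM SAHA wells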
AHR act: AHR activators, primary screen, cell-based, luminescence, luciferase reporter, human; Aryl hydrocarbon receptor (Homo sapiens), P35869; activation, % at 5 µM; AID 2796, 2010; 320,000 compounds, 2.5% hits; AHR-responsive luciferase reporter cells; in the data active = activation above about 47%;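 also: 0% = vehicle wells and 100% = reference agonist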
esBAF inh: Bmi1 luciferase reporter increase in mESCs, primary screen, esBAF inhibitor project, mouse ES cells, Bmi1 luciferase knock-in, single point; reporter increase, % at 12.5 µM; 350,000 compounds, 2% hits; 24 h; 100% = twice the neutral-well signal; in the data active = activation above about 40%; inconclusive = no clear call, values can overlap the other calls;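 also: 0% = median of the plate's neutral control wells and 100% = double that signal; a rise in the Bmi1 reporter signal indicates esBAF inhibition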
Wnt act: Wnt/beta-catenin pathway activators, primary screen, cell-based, plate reader, single point; Wnt/beta-catenin reporter cell assay, activator; 300,000 compounds, 1.2% hits; activation, % at 9.35 µM; in the data active = activation above about 30%, passing the limit was not always enough; inconclusive = no clear call, values can overlap the other calls;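 also: 0% = neutral control wells and 100% = positive control wells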
MITF act: activators of MITF-driven TRPM1 promoter reporter, primary screen, cell-based, SK-MEL-5, luciferase, single point. 300,000 compounds, 0.75% hits. SK-MEL-5 TRPM1-promoter luciferase, 24 h; % of positive control, neutral wells = 0. activation, % at 12.5 µM. AID 588334, 2011;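 active = mean activation of at least 80% with every replicate also reaching 80%; inconclusive = mean reaches 80% but some replicate falls short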;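 also: 0% = neutral control wells and 100% = parthenolide positive control wells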
GAA30 counter: GAA30 FXN promoter activators, confirmation, counter-screen for GAA850 frataxin promoter activator project, cell-based, luminescence, HEK293, lucGAA30, triplicate | AID 588350, 2011 | activation, % at 6 µM | 1,900 compounds, 66% hits | shares compounds with FXN GAA850 act | HEK293 lucGAA30 FXN promoter luciferase, 24 h; DMSO = 0%, 5 µM ipriflavone = 100%;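 active = mean activation above the mean of solvent-only control wells plus 3 SD, cut at about 22% in these data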;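 also: counterscreen of GAA850 promoter hits where activity marks nonselective or luminescence artifacts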
FXN GAA850 conf: FXN GAA850 promoter activators in reporter cells, confirmation, cell-based, luminescence, HEK293 lucGAA850, triplicate | AID 588351, 2011 | 1,900 compounds, 86% hits | activation, % at 6 µM | HEK293 lucGAA850 FXN promoter luciferase reporter, 24 h; 100% = activation by SAHA | shares compounds with FXN GAA850 act;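 active = mean activation above a set limit taken from the primary screen, cut at about 8% in these data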;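 also: 0% = DMSO wells and 100% = 10 µM SAHA wells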
Numbers without * were called inactive; ? = inconclusive; . = no result given.

SMILES | FXN GAA850 act | AHR act | esBAF inh | Wnt act | MITF act | GAA30 counter | FXN GAA850 conf
COc1cc(/C=N/Nc2ccnc(=O)[nH]2)ccc1O | 7.7* | . | 1.8 | -0.8 | -1.2 | 30.9* | 7.2
CO[C@@H]1CN(C)C(=O)c2cc(NC(C)=O)ccc2OC[C@@H](C)N(Cc2nccs2)C[C@@H]1C | . | . | -6.6 | . | . | . | .
CCCCC(=O)NC(=S)Nc1cccc(Cl)c1N1CCCCC1 | 10.2* | -0.3 | . | -2.1 | 2.4 | 13.2 | 9.6*
Clc1nc2sccn2c1/C=N/n1cnc2ccccc21 | 9.1* | 36.9 | 33.6 | 8.4 | 15.6 | 82.1* | 32.1*
Cc1ccc2oc(-c3ccc(C)c(NC(=S)NC(=O)c4cccs4)c3)nc2c1 | 8.6* | 2.0 | . | . | 22.6 | 95.5* | 19.4*
COc1ccccc1CNC(=O)C[C@@H]1C[C@H]2c3cc(NC(=O)C4CCOCC4)ccc3O[C@H]2[C@@H](CO)O1 | . | . | -3.1 | . | . | . | .
Cn1cnc(S(=O)(=O)N2CCCCN3[C@H](CO)[C@@H](c4ccc(C#CC5CCCC5)cc4)[C@@H]3C2)c1 | . | . | 0.7 | . | . | . | .
Cc1c(C(=O)N2CCc3ccccc32)oc2c1C(=O)CC(C)(C)C2 | 11.1* | . | 52.5* | -1.9 | ? | 113.4* | 40.1*
CCn1c(SCC(=O)Nc2ccc3c(c2)OCO3)nnc1C1CC1 | 0.3 | 19.8 | -0.4 | -0.2 | 9.2 | . | .
COCCNC(=O)C[C@@H]1CC[C@@H]2[C@@H](COc3ccc(NC(=O)C4CCCC4)cc3C(=O)N2C)O1 | . | . | -2.2 | . | . | . | .
C[C@H](CO)N1C[C@H](C)[C@@H](CN(C)C(=O)C2CCCCC2)Oc2ncc(C#CC(C)(C)O)cc2C1=O | . | . | 1.5 | . | . | . | .
C/C(=N\NC(=O)c1ccccc1)c1ccc(N2CCCCC2)cc1 | 8.0* | 2.8 | . | 6.6 | 32.2 | 98.3* | 33.7*
C[C@H]1CN([C@@H](C)CO)C(=O)Cc2cc(NS(=O)(=O)c3cccs3)ccc2O[C@@H]1CN(C)S(=O)(=O)c1ccc(Cl)cc1 | . | . | -1.6 | . | . | . | .
Oc1c(C=Nc2cccnc2)sc2ccccc12 | 0.2 | 31.0 | . | . | 8.2 | . | .
c1cncc(-c2nc(NCc3cccs3)c3ccccc3n2)c1 | 2.2 | 8.6 | . | 0.4 | -2.5 | . | .
Cc1ccc(-c2nn3c(C)nnc3s2)cc1NC(=O)c1ccco1 | 14.2* | 33.8 | 4.0 | -2.0 | 6.2 | 25.8* | 5.5
CN=C1SC(CC(=O)Nc2ccc(N3CCOCC3)cc2)C(=O)N1C (stereo unspecified) | 12.8* | 6.6 | 9.3 | . | 3.9 | 15.1 | 3.4
COc1ccccc1Nc1nc(Cl)c(C=O)s1 | 11.5* | 3.4 | 5.1 | 19.1 | 28.8 | 52.7* | 46.8*
O=C(NC1CCCCC1)C(=O)c1c[nH]c2ccccc12 | 8.3* | -1.5 | 45.1* | ? | 66.0 | 84.9* | 27.7*
CN(C(=O)CCc1nnc(-c2ccc(-c3ccccc3)cc2)o1)C1CCOCC1 | -6.7 | -8.8 | -7.8 | 6.7 | 4.1 | . | .
CCc1ccccc1NC(=O)c1cc([N+](=O)[O-])ccc1N1CCOCC1 | 0.1 | 6.3 | -10.5 | 1.8 | 4.3 | . | .
CCN(C[C@H]1N[C@@](C)(C(=O)OC)[C@H]2C(=O)N(Cc3ccccc3)C(=O)[C@@H]12)C(=O)Nc1ccc(OC)cc1 | 9.4* | -1.9 | -0.6 | 1.5 | 6.0 | 27.1* | 9.3*
CC(C)CN(C(=O)C(c1ccccc1)c1ccccc1)c1c(N)n(CC(C)C)c(=O)[nH]c1=O | 7.9* | 1.1 | 1.5 | -1.1 | 3.8 | 13.3 | 5.0
COc1cccc(/C=N/Nc2cc(Cl)nc(C)n2)c1O | 4.4 | 22.2 | . | 1.0 | 52.1 | . | .
O=C(N/N=C/c1ccccc1)NC1CCCCC1 | 8.6* | 2.5 | . | . | 36.1 | 61.7* | 20.0*
C/C=C/c1ccc2c(c1)O[C@@H](CN(C)C(=O)Cc1cccnc1)[C@H](C)CN([C@@H](C)CO)S2(=O)=O | . | . | -1.3 | . | . | . | .

Screening results as filed in PubChem.
